# Assay results as given in PubChem BioAssay (Tox21).
# Several values for one entry are separate records, joined by “and”; a condition that tells them apart may be missing. Identical values can stand only once. Inconclusive results are not listed. Some compounds were tested as several samples or in several runs, with calls that do not always agree. Activity calls are given as the source filed them. Calls come from the whole dose curve; as a rule, active = well fitted inhibition curve with a large enough effect in the repeat runs; inconclusive = weak or mixed curves; inactive = no such curve, though single readings can be large or run the other way.
# Target: Cytochrome P450 2C19 (Homo sapiens) (UniProt P33261)
# Sequence (P33261 whole entry, looked up): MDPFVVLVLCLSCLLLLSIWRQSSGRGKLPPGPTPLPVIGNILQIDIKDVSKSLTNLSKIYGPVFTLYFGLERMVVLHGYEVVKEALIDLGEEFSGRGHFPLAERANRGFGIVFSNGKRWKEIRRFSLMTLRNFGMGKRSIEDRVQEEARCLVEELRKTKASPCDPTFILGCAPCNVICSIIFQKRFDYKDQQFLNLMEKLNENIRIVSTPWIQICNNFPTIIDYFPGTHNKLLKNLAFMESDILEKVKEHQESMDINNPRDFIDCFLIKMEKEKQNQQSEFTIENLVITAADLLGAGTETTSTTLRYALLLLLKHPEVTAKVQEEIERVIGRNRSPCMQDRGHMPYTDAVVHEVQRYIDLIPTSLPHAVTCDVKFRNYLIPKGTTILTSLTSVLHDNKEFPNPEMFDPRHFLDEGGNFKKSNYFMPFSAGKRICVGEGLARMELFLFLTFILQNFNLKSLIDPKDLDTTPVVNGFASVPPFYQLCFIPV
# Experiment: Cytochrome P450 Family 2 Subfamily C Member 19 (CYP2C19) small molecule antagonists: luciferase reporter qHTS assay (AID 1671197); note: nearly all actives have a fitted effect of over 65% in size
# Details: P450-Glo CYP2C19 enzyme, luciferin luminescence, 1 h; series mostly up to 115 µM
# Summary of the method: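 P450-Glo CYP2C19 system: enzyme-substrate mix with compound 10 min at room temperature, then NADPH regeneration solution, 1 h at 37C. Proluciferin-to-luciferin conversion detected by luminescence after 20 min with detection reagent; ketoconazole as positive control.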
# % is set by controls: 0 for no effect and ±100 for the full control effect; potency is the fitted concentration of half-maximal effect.
Structure (SMILES),Potency,"activity change, negative = inhibition"
CC(=O)Oc1c(C)c(C)c2c(c1C)CC[C@@](C)(CCC[C@H](C)CCC[C@H](C)CCCC(C)C)O2,inactive,–
CCCCCCC(C)O (stereo unspecified),inactive,–
Oc1c(Cl)ccc(Cl)c1Cl,79.5 µM (active) and inactive,–
NCCOCCO,inactive,–
O=[Se](O)O,56.5 µM (active),-23.6% [at 23.6 µM] (inactive)
Brc1nc2ccccc2s1,35.5 µM (active) and inactive,–
Cc1ccc(C(C)(C)C)c(O)c1,30.7 µM (active) and 39.9 µM (active),–
CC(=O)[C@@]1(O)CC[C@H]2[C@@H]3C[C@H](C)C4=CC(=O)C=C[C@]4(C)[C@@]3(F)[C@@H](O)C[C@@]21C,inactive,–
CC(=O)O[C@]1(C(C)=O)CC[C@H]2[C@@H]3C=C(Cl)C4=CC(=O)CC[C@]4(C)[C@H]3CC[C@@]21C,12.6 µM (active) and 4.36 µM (active),–
C/C=C/C(=O)N(CC)c1ccccc1C,44.8 µM (active) and 17.4 µM (active),–
CC[C@]12CCCN3CCc4c(n(c5ccccc45)[C@@](O)(C(=O)OC)C1)[C@@H]32,71 µM (active) and inactive,–
CC1(C)OC(=O)NC1=O,inactive,–
CC(=O)Oc1ccc(C(c2ccc(OC(C)=O)cc2)c2ccccn2)cc1,7.92 µM (active) and 24.5 µM (active),–
O=C(O)c1cc(=O)[nH]c(=O)[nH]1,40 µM (active) and inactive,–
CC1(C)NC(=O)N(c2ccc([N+](=O)[O-])c(C(F)(F)F)c2)C1=O,2.52 µM (active) and 1.38 µM (active),–
